Measured values published in PubChem BioAssay (NCATS).
Records with an inconclusive call do not appear. Activity calls are given as the source filed them. The call rests on the fitted dose curve; in most records, active means well fitted curve in the direction sought with a large enough effect; inconclusive means small, poorly fitted or top-dose-only effect, or another doubt; inactive means no such curve, though single readings can be large; an effect the other way counts as inactive or inconclusive.

Tests used:
[1] = qHTS of pediatric cancer cell lines to identify multiple opportunities for drug repurposing: Primary screen for MG 63 (6-TG R) cells (AID 1347105); settings: MG 63 (6-TG R) viability, CellTiter-Glo, 48 h; series mostly up to 46 µM; further: nearly all actives have a fitted effect of over 50% in size
In short: (§1)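 Plated cells (500-1,000 per well, growth media) were allowed to settle for 5 hours, treated with compound dilutions for 48 hours, then lysed with CellTiter-Glo for 15 min at room temperature before luminescence reading.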

[2] = qHTS of pediatric cancer cell lines to identify multiple opportunities for drug repurposing: Primary screen for control Hh wild type fibroblast cells (AID 1347106); settings: Hh wild-type fibroblast viability, CellTiter-Glo luminescence, 48 h; series mostly up to 46 µM;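 further: a drop in luminescence marks cytotoxicity and a rise apparent proliferation; nearly all actives have a fitted effect of over 55% in size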
In short: (§2)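 Cells (500-1,000/well) in growth media were settled 5 h at 37 degrees C, then given compounds for 48 h. Viability was read as CellTiter-Glo luminescence. Primary runs used MIPE at 11 points (0.78 nM-46 µM) and NPC at 8 points (0.59 nM-46 µM); follow-ups used 11 points.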

[3] = qHTS of pediatric cancer cell lines to identify multiple opportunities for drug repurposing: Primary screen for Rh30 cells (AID 1347107); settings: Rh30 rhabdomyosarcoma viability, CellTiter-Glo luminescence, 48 h; series mostly up to 46 µM; further: nearly all actives have a fitted effect of over 75% in size
In short: as §2

[4] = qHTS of pediatric cancer cell lines to identify multiple opportunities for drug repurposing: Primary screen for Rh41 cells (AID 1347108); settings: Rh41 rhabdomyosarcoma viability, CellTiter-Glo luminescence, 48 h; series mostly up to 46 µM;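 further: luminescence drop marks cytotoxic hits; nearly all actives have a fitted effect of over 70% in size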
In short: as §1

Measured: outcome

NC(=O)NC1NC(=O)NC1=O (stereo not drawn)
inactive: [1] | [2] | [3] | [4]

O=C(O)Cc1ccc(CCNS(=O)(=O)c2ccc(Cl)cc2)cc1
inactive: [1] | [2] | [3] | [4]

CCN(CC)CCc1nc(-c2ccccc2)no1
inactive: [1] | [2] | [3] | [4]

CC(C)NC[C@@H](O)COc1ccc(CC(N)=O)cc1
inactive: [1] | [2] | [3] | [4]

CCOc1ccccc1O[C@H](c1ccccc1)[C@H]1CNCCO1
inactive: [1] | [2] | [3] | [4]

COc1ccc(Cc2cnc(N)nc2N)cc1OC
inactive: [1] | [2] | [3] | [4]

CCCCCCCC(=O)OCC(COC(=O)CCCCCCC)OC(=O)CCCCCCC
inactive: [1] | [2] | [3] | [4]

CCCCCC(C)N (stereo not drawn)
inactive: [1] | [2] | [3] | [4]

C[n+]1ccccc1/C=N/O
inactive: [1] | [2] | [3] | [4]

COC(=O)c1ccccc1C(=O)c1ccc(OCCN2CCCCC2)cc1
inactive: [1] | [2] | [3] | [4]

Cc1onc(-c2ccccc2)c1-c1ccc(S(N)(=O)=O)cc1
inactive: [1] | [2] | [3] | [4]

CCCCC1(COC(=O)CCC(=O)O)C(=O)N(c2ccccc2)N(c2ccccc2)C1=O
inactive: [1] | [2] | [3] | [4]

CC(=O)N[C@H]1[C@H]([C@H](O)[C@H](O)CO)OC(C(=O)O)=C[C@@H]1N=C(N)N
inactive: [1] | [2] | [3] | [4]

O=C(O)c1ccccc1C(=O)Nc1ccc(S(=O)(=O)Nc2nccs2)cc1
inactive: [1] | [2] | [3] | [4]

O=C(O)CCC(=O)O
inactive: [1] | [2] | [3] | [4]

Nc1ccc(C(=O)Oc2ccccc2)c(O)c1
inactive: [1] | [2] | [3] | [4]

OCCN1C[C@H](O)[C@@H](O)[C@H](O)[C@H]1CO
inactive: [1] | [2] | [3] | [4]

C=CCOc1ccccc1OCC(O)CNC(C)C (stereo not drawn)
inactive: [1] | [2] | [3] | [4]

CC1(C)[C@@H](OC(=O)CCC(=O)O)CC[C@]2(C)[C@H]3C(=O)C=C4[C@@H]5C[C@@](C)(C(=O)O)CC[C@]5(C)CC[C@@]4(C)[C@]3(C)CC[C@@H]12
inactive: [1] | [2] | [3] | [4]

Cc1cc(OI)c(C(C)C)cc1-c1cc(C(C)C)c(OI)cc1C
inactive: [1] | [2] | [3] | [4]

O=C(CN1CCNCC1)NC1CCCCC1
inactive: [1] | [2] | [3] | [4]

O=C(Cn1ccnc1[N+](=O)[O-])NCCO
inactive: [1] | [2] | [3] | [4]

CN(C(=O)c1c(O)c2ccccc2n(C)c1=O)c1ccccc1
inactive: [1] | [2] | [3] | [4]

C[N+]1(C)CCCC(OC(=O)C(O)(c2ccccc2)c2ccccc2)C1 (stereo not drawn)
inactive: [2] | [3]

CCOC(=O)c1cccnc1
inactive: [1] | [3]

CO[C@@]1(NC(=O)C(C(=O)O)c2ccc(O)cc2)C(=O)N2C(C(=O)O)=C(CSc3nnnn3C)CO[C@@H]21 (stereo partly drawn)
inactive: [1] | [3] | [4]

CNCc1ccccc1
inactive: [1] | [3] | [4]

Cc1c(C(=O)NCCO)[n+](=O)c2ccccc2n1[O-]
inactive: [1] | [3] | [4]

Nc1ncnc2c1ncn2[C@@H]1O[C@H](COP(=O)(O)O)[C@@H](O)[C@H]1O
inactive: [1] | [3] | [4]
